Source: PubChem BioAssay (EPA / NIEHS)
Where “and” joins values, the source holds several entries; their conditions need not be identical. Equal values may be shown once. Some structures have more than one record in an assay (separate samples or runs), and their calls can disagree. Calls of active or inactive are those of the source. How the source made its calls: active means hit-call score of the fitted dose curve at least 0.9, where 1 is the maximum; inactive means score below 0.9.

Tests used:
[1] = read-out: TIMP metallopeptidase inhibitor 2 (TIMP2), TIMP2 (gene 7077); assay: BSK_KF3CT_TIMP2: BioMAP Diversity Plus: KF3CT Assay for TIMP metallopeptidase inhibitor 2 (TIMP2) Biomarker Activity (AID 2283071); conditions: primary human keratinocytes with fibroblasts; actives raise or lower the signal
Outline: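 Chemicals were dosed onto human skin primary co-cultures of keratinocytes and foreskin fibroblasts, and TIMP-2 was measured by ELISA after 24 hours. Activity in either direction was fitted relative to DMSO.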

[2] = read-out: Transforming growth factor beta 1 (TGFb1), TGFB1 (gene 7040); assay: BSK_KF3CT_TGFb1: BioMAP Diversity Plus: KF3CT Assay for Transforming growth factor beta 1 (TGFb1) Biomarker Activity (AID 2283072); conditions: primary human keratinocytes with fibroblasts; actives raise or lower the signal
Outline: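 KF3CT co-culture (keratinocytes + fibroblasts), 24 h exposure → TGF-b1 ELISA → bidirectional fit, DMSO = baseline. Parallel SRB total-protein staining (0.1% SRB, 10% TCA fixation, 560 nm) for cytotoxicity.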

[3] = read-out: C-C motif chemokine 2 (Homo sapiens) (UniProt P13500); assay: BSK_KF3CT_MCP1: BioMAP Diversity Plus: KF3CT Assay for Monocyte Chemoattractant Protein 1 (MCP1/CCL2) Biomarker Activity (AID 2283073); conditions: primary human keratinocytes with fibroblasts; actives raise or lower the signal
Outline: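 ELISA read-out of MCP-1, 24 h post-dose, in primary human skin keratinocytes co-cultured with fibroblasts. Parallel SRB staining monitors cytotoxicity; changes fitted both directions relative to DMSO.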

[4] = read-out: Matrix Metallopeptidase 9 (MMP9), MMP9 (gene 4318); assay: BSK_KF3CT_MMP9: BioMAP Diversity Plus: KF3CT Assay for Matrix Metallopeptidase 9 (MMP9) Biomarker Activity (AID 2283074); conditions: primary human keratinocytes with fibroblasts; actives raise or lower the signal;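 on AC50: MMP9 protein level quantified by ELISA in the co-culture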
Outline: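 ELISA read-out of MMP-9 at 24 h post-dosing in a co-culture of human skin keratinocytes and foreskin fibroblasts. Gain or loss of signal was fitted in both directions against DMSO.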

[5] = read-out: urokinase plasminogen activator (uPA), PLAU (gene 5328); assay: BSK_KF3CT_uPA: BioMAP Diversity Plus: KF3CT Assay for urokinase plasminogen activator (uPA) Biomarker Activity (AID 2283075); conditions: primary human keratinocytes with fibroblasts; actives raise or lower the signal
Outline: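 Skin co-culture (keratinocytes + foreskin fibroblasts), human primary; 24 h post-dose; uPA by ELISA; gain/loss fit vs DMSO baseline.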

CD40, CD40 (gene 958) [6] = assay: BSK_LPS_CD40: BioMAP Diversity Plus: LPS Assay for CD40 Biomarker Activity (AID 2283076); conditions: primary human HUVEC with PBMC; actives raise or lower the signal
Outline: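 In the LPS system of human endothelial cells with peripheral blood mononuclear cells, CD40 levels were read by ELISA 24 h post-treatment. Signal changes in either direction were fitted against the DMSO baseline, with parallel SRB protein staining.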

[7] = read-out: E-selectin (Homo sapiens) (UniProt P16581); assay: BSK_LPS_Eselectin: BioMAP Diversity Plus: LPS Assay for Eselectin Biomarker Activity (AID 2283077); conditions: primary human HUVEC with PBMC; actives raise or lower the signal
Outline: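 E-selectin ELISA on LPS-stimulated endothelial cell/PBMC co-cultures, read 24 h post-treatment; gains and losses fitted against DMSO. Parallel SRB staining (0.1% SRB after 10% TCA fixation, 560 nm) flags overt cytotoxicity.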

[8] = read-out: Interleukin-8 (IL8), CXCL8 (gene 3576); assay: BSK_LPS_IL8: BioMAP Diversity Plus: LPS Assay for Interleukin-8 (IL8) Biomarker Activity (AID 2283078); conditions: primary human HUVEC with PBMC; actives raise or lower the signal
Outline: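 ELISA read-out of IL-8 after 24 h chemical treatment of LPS-activated endothelial/PBMC human primary co-cultures. Changes either up or down relative to DMSO; overt cytotoxicity checked by sulforhodamine B staining in parallel wells.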

[9] = BSK_LPS_SRB: Viability Assessment in the BioMAP Diversity Plus: LPS Assay (AID 2283079); conditions: primary human HUVEC with PBMC;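 further: total protein by sulforhodamine B absorbance as a cytotoxicity measure; measured one day after compound addition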
Outline: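 SRB viability endpoint: cells fixed with 10% TCA, stained with 0.1% SRB, read at 560 nm, 24 h post-dose. HUVEC/PBMC co-culture; signal change in either direction scored relative to DMSO.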

[10] = read-out: Interleukin-1 alpha (IL1a), IL1A (gene 3552); assay: BSK_LPS_IL1a: BioMAP Diversity Plus: LPS Assay for Interleukin-1 alpha (IL1a) Biomarker Activity (AID 2283080); conditions: primary human HUVEC with PBMC; actives raise or lower the signal
Outline: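 Readout is IL-1a level by ELISA, 24 h post-dose, fitted as gain or loss relative to DMSO. System: LPS-activated human primary co-culture of vascular endothelium and peripheral blood mononuclear cells, with parallel SRB total-protein cytotoxicity.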

[11] = read-out: Monocyte Chemoattractant Protein-1 (MCP1), CCL2 (gene 6347); assay: BSK_LPS_MCP1: BioMAP Diversity Plus: LPS Assay for Monocyte Chemoattractant Protein-1 (MCP1) Biomarker Activity (AID 2283081); conditions: primary human HUVEC with PBMC; actives raise or lower the signal;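 on AC50: secreted MCP-1 protein quantified by ELISA in culture supernatant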
Outline: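 Secreted MCP-1 read by ELISA at 24 h post-dosing in an LPS-activated co-culture of endothelial cells with peripheral blood mononuclear cells. Fits run in both directions, DMSO as baseline; parallel SRB staining tracks overt cytotoxicity.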

[12] = BSK_LPS_PGE2: BioMAP Diversity Plus: LPS Assay for Prostaglandin E2 (PGE2) Biomarker Activity (AID 2283082); conditions: primary human HUVEC with PBMC; actives raise or lower the signal;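 on AC50: secreted prostaglandin E2 measured by ELISA in LPS-stimulated co-culture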
Outline: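 Compounds were added to the LPS co-culture of endothelium and PBMC, and PGE2 was measured by ELISA after 24 h. Responses in either direction were fitted with DMSO as baseline.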

[13] = read-out: Macrophage colony-stimulating factor (MCSF), CSF1 (gene 1435); assay: BSK_LPS_MCSF: BioMAP Diversity Plus: LPS Assay for Macrophage colony-stimulating factor (MCSF) Biomarker Activity (AID 2283083); conditions: primary human HUVEC with PBMC; actives raise or lower the signal
Outline: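 Bidirectional fitting against DMSO was applied to M-CSF levels read by ELISA at 24 h post-dose. The system pairs human umbilical vein endothelium with peripheral blood mononuclear cells; parallel SRB staining tracked cytotoxicity.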

[14] = read-out: Tissue Factor, F3 (gene 2152); assay: BSK_LPS_TissueFactor: BioMAP Diversity Plus: LPS Assay for Tissue Factor Biomarker Activity (AID 2283084); conditions: primary human HUVEC with PBMC; actives raise or lower the signal
Outline: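 Compound was added to an endothelial cell/PBMC co-culture, and after 24 h tissue factor (CD142) was read by ELISA. Gain or loss of signal was fitted against a DMSO baseline, and parallel SRB staining (560 nm) tracked overt cytotoxicity.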

[15] = read-out: Tumor necrosis factor (Homo sapiens) (UniProt P01375); assay: BSK_LPS_TNFa: BioMAP Diversity Plus: LPS Assay for Tumour Necrosis Factor alpha (TNFa) Biomarker Activity (AID 2283085); conditions: primary human HUVEC with PBMC; actives raise or lower the signal;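 on AC50: TNFa protein level quantified by ELISA in the co-culture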
Outline: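 Cells (umbilical vein endothelium plus peripheral blood mononuclear cells) were dosed with chemical, incubated 24 h, then TNFa was quantified by ELISA; values derive from bidirectional fitting with DMSO as baseline.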

[16] = read-out: Vascular cell adhesion molecule 1 (VCAM1), VCAM1 (gene 7412); assay: BSK_LPS_VCAM1: BioMAP Diversity Plus: LPS Assay for Vascular cell adhesion molecule 1 (VCAM1) Biomarker Activity (AID 2283086); conditions: primary human HUVEC with PBMC; actives raise or lower the signal
Outline: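 Cells are dosed in an LPS-stimulated endothelial/mononuclear co-culture and, after 24 h, VCAM-1 is quantified by ELISA. Activity in either direction is fitted relative to the DMSO negative control.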

CD38, CD38 (gene 952) = assay: BSK_SAg_CD38: BioMAP Diversity Plus: SAg Assay for CD38 Biomarker Activity (AID 2283087); conditions: primary human HUVEC with PBMC; actives raise or lower the signal
Outline: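 CD38 quantified by ELISA (fluorescence) in a superantigen-activated endothelial cell–PBMC co-culture at 24 h post-dose. Activity fitted in both directions relative to DMSO; parallel SRB and Alamar Blue cytotoxicity read-outs.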

CD40, CD40 (gene 958) [17] = assay: BSK_SAg_CD40: BioMAP Diversity Plus: SAg Assay for CD40 Biomarker Activity (AID 2283088); conditions: primary human HUVEC with PBMC; actives raise or lower the signal
Outline: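 CD40 is measured by fluorescence ELISA in an endothelial/PBMC primary human co-culture at 24 h post-dose. Fitting is bidirectional, DMSO baseline. Parallel SRB staining (560 nm) flags cytotoxicity.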

[18] = read-out: Monocyte Chemoattractant Protein-1 (MCP1), CCL2 (gene 6347); assay: BSK_SAg_MCP1: BioMAP Diversity Plus: SAg Assay for Monocyte Chemoattractant Protein-1 (MCP1) Biomarker Activity (AID 2283090); conditions: primary human HUVEC with PBMC; actives raise or lower the signal
Outline: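 Values derive from bidirectional fitting of ELISA-measured MCP1 against DMSO controls. Readings were taken 24 h after dosing human vascular endothelial cells co-cultured with peripheral blood mononuclear cells under superantigen stimulation.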

CD69, CD69 (gene 969) = assay: BSK_SAg_CD69: BioMAP Diversity Plus: SAg Assay for CD69 Biomarker Activity (AID 2283089); conditions: primary human HUVEC with PBMC; actives raise or lower the signal
Outline: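 Primary human vascular co-culture (umbilical vein endothelium with peripheral blood mononuclear cells) exposed to test chemical for 24 h. CD69 levels quantified by fluorescence ELISA; DMSO served as negative control for bidirectional fitting.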

Measured: AC50

Chain of Tumor necrosis factor (Homo sapiens) (P01375 whole entry, looked up): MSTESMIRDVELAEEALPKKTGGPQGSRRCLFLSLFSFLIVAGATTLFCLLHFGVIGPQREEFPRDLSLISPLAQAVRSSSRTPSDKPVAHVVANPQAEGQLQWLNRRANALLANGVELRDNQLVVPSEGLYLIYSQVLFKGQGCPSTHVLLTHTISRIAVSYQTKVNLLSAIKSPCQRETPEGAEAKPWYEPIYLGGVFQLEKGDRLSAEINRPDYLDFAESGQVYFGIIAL
Chain of E-selectin (Homo sapiens) (P16581 whole entry, looked up): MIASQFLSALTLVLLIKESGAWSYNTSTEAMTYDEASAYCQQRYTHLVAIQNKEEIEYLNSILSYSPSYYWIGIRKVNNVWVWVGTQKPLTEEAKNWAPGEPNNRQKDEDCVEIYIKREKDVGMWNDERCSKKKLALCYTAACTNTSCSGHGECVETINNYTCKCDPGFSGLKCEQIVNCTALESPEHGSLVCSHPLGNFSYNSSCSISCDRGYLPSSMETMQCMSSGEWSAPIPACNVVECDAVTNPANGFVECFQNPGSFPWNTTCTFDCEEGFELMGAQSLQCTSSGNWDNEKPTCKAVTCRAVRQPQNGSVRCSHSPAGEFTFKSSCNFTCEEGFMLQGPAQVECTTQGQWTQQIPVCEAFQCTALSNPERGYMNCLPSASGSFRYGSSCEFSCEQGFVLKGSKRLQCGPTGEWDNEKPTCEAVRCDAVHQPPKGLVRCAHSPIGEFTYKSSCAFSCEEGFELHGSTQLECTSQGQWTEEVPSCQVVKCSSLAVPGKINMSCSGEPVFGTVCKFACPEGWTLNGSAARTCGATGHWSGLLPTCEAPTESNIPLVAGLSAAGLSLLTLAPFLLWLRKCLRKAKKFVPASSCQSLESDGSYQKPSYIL

Cc1ccccc1O
active: [12] 3.97 µM
not listed: CD69, CD69 (gene 969)
inactive: all other assays above

CC#Cc1cc(C)nc(Nc2ccccc2)n1
active: [12] 8.96 µM
not listed: CD69, CD69 (gene 969)
inactive: all other assays above

CCCN(CCC)N=O
inactive: all assays above

O=S(=O)(O)C(F)(F)C(F)(F)C(F)(F)C(F)(F)F
not listed: [7] | [14] | CD69, CD69 (gene 969)
inactive: all other assays above

CO/C=C(/C(=O)OC)c1ccccc1COc1cccc(C(F)(F)F)n1
inactive: [1] | [3] | [5] | [10] | [12] | [14]
active: [2] 5.13 µM | [4] 12.7 µM | CD40, CD40 (gene 958) [6] 18.3 µM | [8] 3.06 µM | [9] 10.6 µM | [11] 4.01 µM | [13] 12 µM | [15] 0.783 µM | [16] 13.4 µM | CD38, CD38 (gene 952) 6.48 µM | CD40, CD40 (gene 958) [17] 7.75 µM | [18] 8.9 µM

COc1ccc(O)c(C(C)(C)C)c1
inactive: [1] | [2] | [3] | [4] | CD40, CD40 (gene 958) [6] | [7] | [8] | [9] | [10] | [11] | [13] | [14] | [15] | [16] | CD38, CD38 (gene 952) | CD40, CD40 (gene 958) [17] | CD69, CD69 (gene 969) | [18]
active: [12] 1.71 µM and 2.48 µM and 4.59 µM | CD40, CD40 (gene 958) [17] 28.9 µM

CCCCCCCCCC[N+](C)(C)CCCCCCCCCC
active: [1] 4.71 µM | [2] 3.03 µM | [3] 4.69 µM | [4] 4.56 µM | [5] 5.24 µM | CD40, CD40 (gene 958) [6] 4.27 µM | [7] 4.41 µM | [8] 5.86 µM | [9] 5.32 µM | [10] 3.75 µM | [11] 4.16 µM | [12] 3.88 µM | [13] 3.79 µM | [15] 3.79 µM | [16] 7.43 µM | CD38, CD38 (gene 952) 2.38 µM | CD40, CD40 (gene 958) [17] 4.45 µM | [18] 3.45 µM

Cc1ccc(O)c(C)c1
active: CD40, CD40 (gene 958) [6] 11.6 µM | [12] 3.27 µM | [16] 4.7 µM
not listed: [7] | [14]
inactive: all other assays above

Nn1cnnc1
not listed: [5] | CD69, CD69 (gene 969)
inactive: all other assays above

O=C(NC(=O)c1cc(F)c(F)cc1Cl)Nc1cc(F)ccc1N1CCC(C(=O)O)CC1
active: [15] 10 µM
not listed: [5] | [14]
inactive: all other assays above

N#Cc1ccc(N(CC(N)=O)CC(F)(F)F)cc1C(F)(F)F
inactive: all assays above
